24 molecules from PubChem BioAssay can be followed below.

A word on the viability: it is a read-out of living cells in per cent, often relative to untreated cells. A word on the inhibition: it is the drop in the measured response relative to a control, in per cent.

Assay [1] in a line: P. berghei load reduction in hepatocytes – cell-based, HepG2, luciferase luminescence, HepG2 viability, primary screen (AID 624349; in the data active means parasite load remaining mostly below about 12%, no sharp cut-off; inactive means mostly above about 10%;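 further: 100% = mean of DMSO negative control wells on the same plate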). The following applies: P. berghei liver stage in HepG2, luciferase luminescence, concentration not given here; parasite load remaining: stronger effect = lower value; viability: measured here: HepG2 viability without parasites.
A short description of assay [2]: Wnt pathway potentiators raising nuclear beta-catenin – imaging, WNT3A-conditioned medium, mouse C2C12, NPC library, primary screen (AID 1117326; in the data active means nuclear beta-catenin stimulation mostly above about 4.2%, no sharp cut-off; inactive means mostly below about 10%). The settings on record: stronger effect = higher value.
The nature of assay [3]: compounds altering viability of human ES cells (AID 493140).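 Further: cells exposed to compounds for four days before counting.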 The following applies: human embryonic stem cell survival screen; stronger effect = higher value.
The nature of assay [4]: signal quenchers or enhancers, Cy5 substrate/SSB – biochemical, NIH Clinical Collection, E. coli SSB, artefact control for HCV NS3 helicase inhibitor project (AID 743268). The settings on record: Cy5-oligo bound E. coli SSB, fluorescence interference.
The test system of assay [5] is Hepatitis C virus NS3 helicase. Description: blockers of NS3h binding to DNA – biochemical, fluorescence polarization, NIH Clinical Collection, primary screen (AID 743270). The following applies: NS3 helicase binding to Cy5-dT15 DNA, stronger effect = higher value, concentration not given here. In general terms: Polarisation of emitted light reports the rotation of a fluorescent probe.

Assay [6] addresses Single-stranded DNA-binding protein (Escherichia coli (strain K12)) (UniProt P0AGE0). Description: SSB-ssDNA binding inhibitors – biochemical, fluorescence polarization, NIH Clinical Collection, counter-screen for HCV NS3 helicase inhibitor project (AID 743271; in the data active means inhibition above about 28%). The settings on record: E. coli SSB-DNA binding, stronger effect = higher value, concentration not given here.
A short description of assay [7]: compounds distorting NS3 helicase fluorescence signal – biochemical, NIH Clinical Collection, artefact control for HCV NS3 helicase inhibitor project (AID 743272).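 Further: HCV NS3 helicase with a Cy5 labelled single stranded DNA probe.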 The settings on record: fluorescence interference counterscreen, HCV NS3 helicase assay; stronger effect = lower value. Background: The purpose of a counterscreen is to sort out artefacts and off-target activity.

The subject of assay [8] is Neuropilin-2 / VEGF-C interaction (human). Description: small molecules blocking Neuropilin-2/VEGF-C interaction – biochemical, microplate binding format, z-score (AID 743281). The settings on record: microplate NRP2/VEGF-C binding assay; stronger effect = lower value.
The subject of assay [9] is Hepatitis C virus NS3 helicase. The assay can be described thus: blockers of NS3h binding to ssDNA – biochemical, fluorescence polarization, LOPAC1280 library, primary screen (AID 687035; in the data active means inhibition above about 37%). The following applies: Purified HCV NS3 helicase, Cy5-dT15 ssDNA binding fluorescence polarization; stronger effect = higher value; concentration not given here.
A short description of assay [10]: compounds altering Cy5-DNA-NS3h complex signal – biochemical, LOPAC1280, artefact control for HCV NS3 helicase inhibitor project (AID 687037). The settings on record: Cy5-DNA-NS3h complex fluorescence interference counterscreen.

“And” between values parts separate entries of the source, which are not always exact repeats. Equal values may be shown once. The source made the active and inactive calls. Unless noted, how the calls were made is not given here. Peptide text beside a SMILES is read from it.

Consider `O=C(O)c1cc(O)c(O)c(O)c1`, for which, in assay [1], the parasite load remaining is 50.3% (inactive) and the viability stood at 100%. In addition, in assay [2] (at 10 µM), the nuclear beta-catenin stimulation is 1% (inactive). The nuclear beta-catenin stimulation in assay [2] (stimulation, at 2 µM) is -0.2%.

For the molecule `CCC[C@H](N[C@@H](C)C(=O)N1[C@H](C(=O)O)C[C@@H]2CCCC[C@@H]21)C(=O)OCC`, in assay [1], the parasite load remaining was 98.2% (inactive) and 68.9% (inactive) and 42.7% (inactive); the viability was 70.3% and 83% and 98.6%. Also, the nuclear beta-catenin stimulation in [2] (at 10 µM) is 1.3% (inactive). Also, in assay [2] (stimulation, at 2 µM), the nuclear beta-catenin stimulation amounted to 0.5%.

Regarding `Nc1c2ccccc2nc2ccccc12`, in assay [1], the parasite load remaining was 23.3% (inactive) and 22.9% (inactive); the viability was 78.7% and 67.3%. In addition, the nuclear beta-catenin stimulation in [2] (at 10 µM) is 21.1% (inactive). In assay [2] (stimulation, at 2 µM), the nuclear beta-catenin stimulation was determined as 0.1%.

`COC(=O)[C@H](Cc1ccccc1)NC(=O)[C@@H](N)CC(=O)O` (H-Asp-Phe-OMe): in assay [1], the parasite load remaining was 156% (inactive) and 74.6% (inactive); the viability was 84.2% and 212%. Besides, the nuclear beta-catenin stimulation in assay [2] (at 10 µM) was 4.5% (inactive). In assay [2] (stimulation, at 2 µM), the nuclear beta-catenin stimulation is 1.1%.

Take `CC(=O)Nc1c(I)cc(I)c(C(=O)O)c1I`: the parasite load remaining in assay [1] was 151% (inactive) and 81.4% (inactive). The viability in [1] was 82.9% and 215%. Further, the nuclear beta-catenin stimulation in assay [2] (at 10 µM) was -0.1% (inactive); in [2] (stimulation, at 2 µM) it was 1.9%.

Take `CC(C(=O)O)c1ccc2c(c1)[nH]c1ccc(Cl)cc12` (configuration not stated): in assay [1], the parasite load remaining was 138% (inactive) and 52% (inactive); the viability is 73.1% and 91.7%. The nuclear beta-catenin stimulation in assay [2] (at 10 µM) was -0.6% (inactive). Also, in [2] (stimulation, at 2 µM), the nuclear beta-catenin stimulation is 1.1%.

Consider `CN1CCCCC1CCN1c2ccccc2Sc2ccc(S(C)=O)cc21` (configuration not stated), for which the survival in [3] was 3.42 (inactive). The fluorescence ratio in [4] is 0.96 (inactive); in assay [7], 0.95 (inactive). The figures for the inhibition in assay [5] and in assay [6] were -2.77% (inactive) and -3.18% (inactive), respectively. Moreover, in assay [8], the z-score was 0.284 (inactive). For the same molecule, the nuclear beta-catenin stimulation was 2.6% (inactive) in assay [2] (at 10 µM) and 3.5% in assay [2] (stimulation, at 2 µM).

In the case of `CCc1oc2ccccc2c1C(=O)c1cc(Br)c(O)c(Br)c1`, the survival in [3] was 13.1 (inactive). Also, the viability in assay [1] is 118% and 76% and 66.9%. Further, the fluorescence ratio in assay [4] is 0.92 (inactive); in assay [7] it was 0.93 (inactive). For the same molecule, the inhibition is -2.84% (inactive) in [5] and 9.06% (inactive) in assay [6]. Further, the z-score in assay [8] is 0.212 (inactive). Also, the nuclear beta-catenin stimulation in assay [2] (at 10 µM) is 5.3% (inactive); in assay [2] (stimulation, at 2 µM), 4.6%.

In the case of `Cc1ncc([N+](=O)[O-])n1CC(O)CCl` (configuration not stated), in [3], the survival is 23.5 (inactive). In addition, the fluorescence ratio in assay [4] and in [7] was 0.99 (inactive) each time. Further, the inhibition is 5.94% (inactive) in [5] and 0.67% (inactive) in [6]. In assay [8], the z-score is -0.43 (inactive). Moreover, the nuclear beta-catenin stimulation in assay [2] (at 10 µM) is 0.8% (inactive); in assay [2] (stimulation, at 2 µM), 1.1%.

As for `Cc1[nH]c(C)c(Cl)c(=O)c1Cl`, in assay [1], the parasite load remaining is 132% (inactive) and 21.1% (inactive) and 5.5% (inactive); the viability is 78.8% and 117% and 80.5%. Moreover, the nuclear beta-catenin stimulation in [2] (at 10 µM) is 1.4% (inactive). Besides, the nuclear beta-catenin stimulation in [2] (stimulation, at 2 µM) was 0.4%.

Take `Cc1nccn1CC1CCc2c(c3ccccc3n2C)C1=O` (configuration not stated): in assay [3], the survival is 36.2 (inactive). In addition, the fluorescence ratio was 0.99 (inactive) and 1.12 (inactive) in assay [4]; 0.97 (inactive) and 1.02 (inactive) in [7]. The inhibition in assay [5] is 0.4% (inactive) and -4.09% (inactive); in assay [6], 3.75% (inactive) and 1.05% (inactive). Besides, the z-score in assay [8] is -0.188 (inactive). The nuclear beta-catenin stimulation is -0.2% (inactive) in assay [2] (at 10 µM) and 1.9% in [2] (stimulation, at 2 µM).

With `O=C(O)c1cn(-c2ccc(F)cc2)c2cc(N3CCNCC3)c(F)cc2c1=O`, in assay [1], the parasite load remaining was 63.8% (inactive) and 65.5% (inactive) and 24.1% (inactive); the viability was 92.7% and 132% and 71%. For the same molecule, in assay [2] (at 10 µM), the nuclear beta-catenin stimulation is 0.8% (inactive). For the same molecule, the nuclear beta-catenin stimulation in assay [2] (stimulation, at 2 µM) worked out at 2.8%.

Take `Cc1cnc(C(=O)O)c[n+]1[O-]`: in assay [1], the parasite load remaining was 22.9% (inactive) and the viability came to 79.5%. For the same molecule, the nuclear beta-catenin stimulation in assay [2] (at 10 µM) is 2.4% (inactive). The nuclear beta-catenin stimulation in assay [2] (stimulation, at 2 µM) is 1.1%.

As for `COc1cc2c3cc1Oc1cc(ccc1O)C[C@@H]1c4c(cc(OC)c(O)c4Oc4ccc(cc4)C[C@@H]3N(C)CC2)CC[N+]1(C)C`, in assay [1], the parasite load remaining is 55.9% (inactive) and 65.3% (inactive); the viability is 118% and 192%. Besides, the nuclear beta-catenin stimulation in assay [2] (at 10 µM) was 3.1% (inactive). In addition, the nuclear beta-catenin stimulation in assay [2] (stimulation, at 2 µM) is -0.1%.

In the case of `CNC[C@H](O)[C@@H](O)[C@H](O)[C@H](O)CO`, in [1], the parasite load remaining was 64.5% (inactive) and the viability worked out at 224%. In [2] (at 10 µM), the nuclear beta-catenin stimulation was -1.8% (inactive). In [2] (stimulation, at 2 µM), the nuclear beta-catenin stimulation is -1.1%.

As to `NC[C@H]1O[C@H](O[C@H]2[C@H](O)[C@@H](O[C@H]3O[C@H](CO)[C@@H](O)[C@H](N)[C@H]3O)[C@H](N)C[C@@H]2N)[C@H](N)[C@@H](O)[C@@H]1O`, the parasite load remaining in assay [1] was 95.5% (inactive) and 56.4% (inactive). Also, the viability in assay [1] was 69.4% and 85.5%. Further, the nuclear beta-catenin stimulation in [2] (at 10 µM) is 0.8% (inactive); in assay [2] (stimulation, at 2 µM), -1.6%.

`COc1ccc(-c2cc(C(F)F)nn2-c2ccc(S(N)(=O)=O)cc2)cc1F`: in assay [1], the parasite load remaining was 70.5% (inactive) and the viability was 97.2%. The nuclear beta-catenin stimulation in [2] (at 10 µM) is 4% (inactive). In addition, in [2] (stimulation, at 2 µM), the nuclear beta-catenin stimulation was 0.7%.

Turning to `COc1ccc(C(=O)CC(=O)c2ccc(C(C)(C)C)cc2)cc1`, in assay [1], the parasite load remaining was 168% (inactive) and 61% (inactive); the viability was 84.8% and 202%. For the same molecule, the nuclear beta-catenin stimulation in [2] (at 10 µM) is -0.4% (inactive). Further, the nuclear beta-catenin stimulation in assay [2] (stimulation, at 2 µM) came to 3%.

With `C/C=C/c1ccc(OC)cc1`, in assay [1], the parasite load remaining is 163% (inactive) and 38.2% (inactive) and 65% (inactive); the viability was 88.5% and 100% and 126%. The nuclear beta-catenin stimulation in [2] (at 10 µM) is -1.7% (inactive). Moreover, in assay [2] (stimulation, at 2 µM), the nuclear beta-catenin stimulation came out at 2.3%.

As for `COc1ccc2nc(S(=O)Cc3ncc(C)c(OC)c3C)[nH]c2c1` (configuration not stated), the survival in assay [3] was 10.2 (inactive). Moreover, the fluorescence ratio was 1.02 (inactive) in [4] and 0.98 (inactive) in assay [7]. Also, the inhibition was -1.97% (inactive) in [5] and -3.54% (inactive) in [6]. In addition, the z-score in [8] was -0.241 (inactive). Further, the nuclear beta-catenin stimulation was 8.5% (inactive) in assay [2] (at 10 µM) and 4.5% in [2] (stimulation, at 2 µM).

As for `Cc1cc(C(C)(C)C)c(O)c(C(C)(C)C)c1`, in [1], the parasite load remaining was 72.6% (inactive) and the viability came to 95.9%. The nuclear beta-catenin stimulation in [2] (at 10 µM) is 1.4% (inactive). Also, the nuclear beta-catenin stimulation in assay [2] (stimulation, at 2 µM) is 0.1%.

`Nc1ncnc2nc[nH]c12`: in assay [1], the parasite load remaining was 110% (inactive) and 37.4% (inactive); the viability is 91.6% and 128%. The nuclear beta-catenin stimulation in assay [2] (at 10 µM) is -2.6% (inactive). Also, the nuclear beta-catenin stimulation in [2] (stimulation, at 2 µM) was -0.4%.

Take `COc1ccc(CC2c3cc(OC)c(OC)cc3CC[N+]2(C)CCC(=O)OCCCCCOC(=O)CC[N+]2(C)CCc3cc(OC)c(OC)cc3C2Cc2ccc(OC)c(OC)c2)cc1OC` (configuration not stated): the survival in [3] was 12.4 (inactive). For the same molecule, the results for the fluorescence ratio in [4] and in assay [7] were 1.03 (inactive) and 1.02 (inactive), respectively. The results for the inhibition in [5] and in assay [6] were -1.09% (inactive) and 1.97% (inactive), respectively. In addition, in [8], the molecule was called inactive. For the same molecule, the nuclear beta-catenin stimulation was 21.5% (inactive) in [2] (at 10 µM) and 0.3% in [2] (stimulation, at 2 µM).

With `CC(C)NCC(O)COc1ccc(COCCOC(C)C)cc1` (configuration not stated), in assay [3], the survival was 6.5 (inactive). Moreover, the inhibition was 2% (inactive) in assay [9], 1.19% (inactive) in assay [5] and -0.1% (inactive) in [6]. Moreover, the fluorescence ratio (interference) in assay [10] was 1 (inactive). Besides, the fluorescence ratio in assay [4] is 1.04 (inactive); in assay [7], 0.94 (inactive). Also, in assay [8], the z-score is -0.164 (inactive). Moreover, the nuclear beta-catenin stimulation was 0.8% (inactive) in [2] (at 10 µM) and 1.2% in assay [2] (stimulation, at 2 µM).
